Rows were chosen to be rich in hits. Some 3.6% of all compounds tested hit in one or more screens of this group.
BoNT-A LC inh2 = BoNT/A light chain protease inhibitors, primary screen, biochemical, flow cytometry, MLPCN library | Botulinum neurotoxin type A light chain protease (Clostridium botulinum A str. ATCC 3502) | multiplex microsphere protease substrate cleavage | inhibition, % at 10 µM | 360,000 tested, 0.17% active
Anthrax LF prot = Bacillus anthracis LF protease inhibitors, primary screen, biochemical, multiplex microsphere, MLPCN library | Lethal factor (Bacillus anthracis), P15917 | multiplex microsphere protease cleavage assay | inhibition, % at 10 µM | 360,000 tested, 0.12% active
Target sequence (P15917 whole entry, looked up): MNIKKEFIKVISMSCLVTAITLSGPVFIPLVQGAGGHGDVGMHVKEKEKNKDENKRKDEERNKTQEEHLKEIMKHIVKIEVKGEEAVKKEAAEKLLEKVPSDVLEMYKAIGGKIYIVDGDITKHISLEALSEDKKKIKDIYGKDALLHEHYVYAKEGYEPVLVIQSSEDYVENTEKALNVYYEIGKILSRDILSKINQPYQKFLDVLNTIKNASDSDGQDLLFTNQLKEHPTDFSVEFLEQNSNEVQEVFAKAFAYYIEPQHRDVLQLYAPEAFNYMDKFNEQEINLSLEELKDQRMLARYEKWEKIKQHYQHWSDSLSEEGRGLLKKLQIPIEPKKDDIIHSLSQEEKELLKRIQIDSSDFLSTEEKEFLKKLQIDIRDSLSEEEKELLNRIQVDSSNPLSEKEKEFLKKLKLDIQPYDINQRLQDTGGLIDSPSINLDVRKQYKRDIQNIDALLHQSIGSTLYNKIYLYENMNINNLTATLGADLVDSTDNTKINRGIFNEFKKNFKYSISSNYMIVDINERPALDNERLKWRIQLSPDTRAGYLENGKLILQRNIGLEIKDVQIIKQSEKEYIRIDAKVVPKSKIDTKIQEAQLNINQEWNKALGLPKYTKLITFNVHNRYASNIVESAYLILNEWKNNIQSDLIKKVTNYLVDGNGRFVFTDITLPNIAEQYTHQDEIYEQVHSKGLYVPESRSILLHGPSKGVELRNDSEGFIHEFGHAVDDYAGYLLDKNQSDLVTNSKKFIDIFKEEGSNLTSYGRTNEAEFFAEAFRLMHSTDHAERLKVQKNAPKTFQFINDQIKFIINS
BoNT-F LC inh = BoNT/F light chain protease inhibitors, primary screen, biochemical, flow cytometry, MLPCN library; inhibition, % at 10 µM; Botulinum neurotoxin type F light chain protease (Clostridium botulinum); Multiplex microsphere protease cleavage assay; 360,000 tested, 0.22% active; AID 588497, 2011; in the data active = inhibition above about 35%, passing the limit was not always enough; inconclusive = no clear call, values can overlap the other calls
Autofluor counter = flagged as autofluorescent in microsphere protease counterscreen; 360,000 tested, 3.1% active; compound autofluorescence counterscreen, microsphere flow cytometry; active compounds read high; fluorescence intensity (no concentration beside the values); AID 624483; in the data active = fluorescence intensity above about 16000; inconclusive = no clear call, values can overlap the other calls
3CLpro inhibitor = SARS-CoV 3CLpro protease inhibitors, primary screen, biochemical, quenched FRET; Replicase polyprotein 1ab (Severe acute respiratory syndrome coronavirus), P0C6X7; recombinant SARS-CoV 3CLpro, quenched FRET peptide cleavage; inhibition, % at 6 µM; 290,000 tested, 0.14% active; AID 1706, 2009; in the data active = inhibition above about 12%
BJeLR viability = MLPCN primary cell-based screen for lethality selective to Ras in HRASV12 cells. BJeLR (HRASV12) viability, CellTiter-Glo ATP luminescence, 48 h. 300,000 tested, 0.17% active. AID 1554, 2009. inhibition, % (no concentration beside the values); in the data active = inhibition above about 50%; inconclusive = no clear call, values can overlap the other calls
Large screens that a line does not name were inactive. Cut-off read from the data, not from the text of the source, unless noted: active = inhibition above about 30%; inconclusive = no clear call, values can overlap the other calls; inactive = below that.

COn1c(-c2ccccc2)c(C=O)c2ccccc21	BoNT-F LC inh inconclusive, Autofluor counter 37117
CC(C)=NOc1cc(NC(=O)CCl)cc([N+](=O)[O-])c1	none
CCCCCN1C(=O)/C(=C/c2c(N3CCc4ccccc4C3)nc3ccccn3c2=O)SC1=S	Autofluor counter 21934 (no result: 3CLpro inhibitor)
C=CCn1c(N)c(C(=O)NC2CCCCC2)sc1=S	Autofluor counter 23947
COc1ccc(-c2oc3c4c(cc(OC)c3c(=O)c2CC=C(C)C)OC(C)(C)C=C4)c(OC)c1	none (no result: BoNT-A LC inh2, Anthrax LF prot, BoNT-F LC inh, Autofluor counter, 3CLpro inhibitor)
CN(Cc1cnc2nc(N)nc(N)c2n1)c1ccc(C(=O)N[C@@H](CCC(=O)O)C(=O)O)cc1	BJeLR viability 76 (no result: 3CLpro inhibitor)
Cc1ccc2nsnc2c1NS(=O)(=O)c1c(C)ccc2nsnc12	Autofluor counter 22309
COc1cccc(C(C(=O)NC2CCCCC2)N(C(=O)Cc2cccs2)c2ccc(-n3cnnn3)c(OC)c2)c1 (configuration not stated)	Autofluor counter 22984
CCCCOc1ccc(/C=C/C(=O)NCCc2nc3ccccc3[nH]2)cc1	Autofluor counter 21858
CCC(CO)NC(=O)c1cccc(S(=O)(=O)N2c3ccccc3CC2C)c1 (configuration not stated)	none
COCCCn1c(=O)c2ccccc2n(CC(=O)Nc2ccc3c(c2)OCCO3)c1=O	none
CCC1(OC(=O)CN)C(=O)OCc2c1cc1n(c2=O)Cc2cc3ccccc3nc2-1 (configuration not stated)	BJeLR viability 90
CC(C)C(C)NC(=O)COn1nnc2ccc(S(=O)(=O)N3CCOCC3)cc21 (configuration not stated)	Autofluor counter inconclusive (no result: 3CLpro inhibitor, BJeLR viability)
COCCNC(=O)C(c1ccco1)N(C(=O)Cn1nnc2ccccc21)c1ccccc1C (configuration not stated)	none
CCOC(=O)Cn1c(-c2ccc(Cl)nc2)nc2ccccc21	Autofluor counter 22764
O=C(N/N=C/c1cccc2ccccc12)c1ccncc1	none
N#CC1CC(c2ccccc2)=NN1c1ccccc1[N+](=O)[O-] (configuration not stated)	none
COc1cc(S(=O)(=O)N2CCN(Cc3ccccc3)CC2)ccc1Br	none
O=C1CCCc2nc(N3CCN(Cc4ccccc4)CC3)ncc21	BoNT-A LC inh2 inconclusive, Autofluor counter 17293
Cc1ccc(C2CC(=O)N3CN(Cc4ccco4)CSC3=C2C#N)cc1 (configuration not stated)	Autofluor counter 20926
O=C(CSc1ncn[nH]1)Nc1c(F)cc(F)cc1Br	BoNT-A LC inh2 inconclusive, Autofluor counter 23998
CSCCC(NC(=O)C1CCC(C)CC1)C(=O)O (configuration not stated)	BoNT-A LC inh2 inconclusive, Autofluor counter 23567
Cc1nn(C)c2nc(-c3cccs3)cc(C(F)(F)F)c12	none
CC1CCN(S(=O)(=O)N2CCCC(C(=O)NCc3ccccc3Cl)C2)CC1 (configuration not stated)	none
Cc1ccc(CSc2nnc(CC(=O)Nc3ccc(C)cc3)n2C)cc1	Autofluor counter 19547
O=C(C1CCN(S(=O)(=O)c2ccc(F)cc2)CC1)N1CC=C(c2ccccc2)CC1	Autofluor counter 17943
Cc1cc(NC(=O)c2noc3c2CCCC3)no1	Autofluor counter 21619
CCCCCc1c(O)nc(SCCN(CC)CC)[nH]c1=O	none
COc1ccc(C2=NN(CN3C(=O)C(=O)c4ccccc43)C(c3cccc([N+](=O)[O-])c3)C2)cc1 (configuration not stated)	none
CCOc1ccc2oc(-c3ccccc3)c(C(=O)O)c2c1	none
Cc1cc(Cl)ccc1NC(=O)Nc1c(C)n(-c2ccccc2)c(=O)n1C	Autofluor counter 22798
CCOC(=O)c1ccc(N/C=C\C(=O)c2cccc(OC)c2)cc1	none
COc1ccc(N2CCN(c3nc(NCCc4ccc(OC)c(OC)c4)nc(OC)n3)CC2)cc1	BoNT-A LC inh2 inconclusive, Autofluor counter 22889
COc1ccc(CCNc2nnc(Sc3nnnn3-c3ccccc3)s2)cc1OC	BJeLR viability 60
Cn1c(SCC(=O)Nc2ccc(NC(=O)c3ccccc3F)cc2)nnc1-c1ccncc1	none
Cc1noc(C)c1S(=O)(=O)Nc1ccc2c(c1)C(=O)N([C@H](C)CO)C[C@H](C)[C@@H](CN(C)C(=O)Nc1ccc3c(c1)OCO3)O2	none (no result: 3CLpro inhibitor, BJeLR viability)
CCCn1cc(CN2CCC(n3nccc3NC(=O)CCOc3ccccc3)CC2)c(C)n1	none
COc1ccccc1CC(=O)Nc1ccc(-c2noc(COc3ccc(Cl)c(C)c3)n2)cc1	BoNT-A LC inh2 inconclusive, Autofluor counter 21393
Cc1cc(C(=O)Nc2ccc(S(=O)(=O)Nc3nccs3)cc2)c(C)o1	Autofluor counter 24552
COc1ccc(C(=O)/C=C/Nc2cccc(O)c2)cc1	BoNT-A LC inh2 inconclusive, Autofluor counter 20620
CC(C)(C)OC(=O)NCc1ccc(CNC(=O)c2[nH]cnc2C(=O)NC2CCN(C(=O)OC(C)(C)C)CC2)cc1	none (no result: 3CLpro inhibitor, BJeLR viability)
CC(C)C(NC(=O)c1cccs1)c1nnc(SCC(=O)Nc2nccs2)n1C (configuration not stated)	Autofluor counter 21406
COc1ccc(OC(=O)CN2C(=O)C3C4CCC(C4)C3C2=O)cc1 (configuration not stated)	none
Cc1cccc(OCCNC(=O)c2ccc(Cl)c(S(=O)(=O)NCc3cccnc3)c2)c1	none (no result: 3CLpro inhibitor, BJeLR viability)
